Here are results for seven compounds from PubChem BioAssay.

Test [1] in a line: hESC survival regulators, cell-based (AID 493140; call rule not given here;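 also: cells exposed to compounds for four days before counting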). The conditions noted are these: human embryonic stem cell survival screen; stronger effect = higher value.
A short description of test [2]: liver-stage malaria parasite growth inhibition, primary screen, cell-based, HepG2, luciferase luminescence, HepG2 viability (AID 624349; in the data active = parasite load remaining mostly below about 12%, no sharp cut-off; inactive = mostly above about 10%;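 also: 100% = mean of DMSO negative control wells on the same plate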). The conditions noted are these: P. berghei liver stage in HepG2, luciferase luminescence, concentration not given here; parasite load remaining: stronger effect = lower value; viability: measured here: HepG2 viability without parasites.
In test [3] the test system is Hepatitis C virus NS3 helicase. Description: HCV NS3 helicase inhibitors, primary screen, biochemical, fluorescence polarization, LOPAC1280 library (AID 687035; in the data active = inhibition above about 37%). The conditions noted are these: Purified HCV NS3 helicase, Cy5-dT15 ssDNA binding fluorescence polarization; stronger effect = higher value; concentration not given here. Background: Polarisation of emitted light reports the rotation of a fluorescent probe.

A short description of test [4]: Cy5 fluorescence quenching or enhancement artefacts, artefact control for HCV NS3 helicase inhibitor project, biochemical, LOPAC1280 (AID 687037; call rule not given here). The conditions noted are these: Cy5-DNA-NS3h complex fluorescence interference counterscreen. Background: Counterscreens check selectivity or assay interference.
A short description of test [5]: differential killing of epithelial or mesenchymal cells, primary screen, imaging, PC-3E GFP, TEM4-18 mCherry, co-culture (AID 1345086;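 active = compounds killing one labelled cell type while sparing the other, by normalised counts and ratio limits, not self-fluorescent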;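 as to all read-outs here: cells exposed to compound for 72 h before imaging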;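 as to red/green cell ratio (normalised): normalised mesenchymal count divided by normalised epithelial count so high means epithelial killing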). Particulars: imaging cell counts, at 1 µM; for red/green cell ratio (normalised): actives lie on both sides, counts scaled to control wells, 1 = unselective.
The nature of test [6]: sensitizers of A549 cells to miR-34 induction, primary screen, imaging, A549 dox-inducible miR-34, nuclei and caspase counts (AID 1347080). Particulars: A549 miR-34 inducible, Hoechst nuclei count, 48 h.
The nature of test [7]: phospholipid biosynthesis inhibitors in animal cells, primary screen, cell-based, LOPAC library, screen 4 (AID 1347384; call rule not given here). Particulars: phospholipid biosynthesis inhibition screen, at 10 µM.
Test [8] can be described thus: survival rescue of mitochondrial mutant cells in low glucose, primary screen, MELAS cybrids, Rieske KO mouse fibroblasts, CellTiter-Glo (AID 1508586;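 active = mean z-score across replicates of 1.96 or higher in either the MELAS or the Rieske mutant cell line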;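 also: z relative to plate mean and SD of compound and empty wells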). For orientation: In ATP-based viability assays light output follows the ATP content of the culture.
Test [9] deals with NAD(+) hydrolase SARM1 (Homo sapiens) (UniProt Q6SZW1). Description: SARM1 TIR NADase inhibitors, cell lysate, NAD-Glo luminescence (AID 1508614;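 active = compound whose remaining NAD level is above about 45 nM, limit read from the data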;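 also: higher remaining NAD means stronger inhibition of SARM1 NADase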). The conditions noted are these: SAM-TIR HEK293T lysate NADase, at 1 µM, stronger effect = higher value.
Test [10] concerns the target Mitogen-activated protein kinase 7 (Homo sapiens) (UniProt Q13164). Description: ERK5 transactivation activators in reporter cells, primary screen, cell-based, HTS (AID 1508626;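 active = luciferase signal above three times the same-plate solvent-only control wells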;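 also: luciferase driven by Gal4-ERK5 fusion binding five Gal4 sites before minimal TATA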). Particulars: HeLa Gal4-ERK5 transactivation, 18 h, at 5 µM, stronger effect = higher value.
Test [11] is described as follows: viability rescue of complex I mutant cybrids, primary screen, cell-based, galactose medium, ATP luminescence (AID 1645843;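 active = z-score of at least 1.8 in each of two replicates, scored against plate mean and spread of sample wells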;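 also: positive z means more ATP and so rescue of galactose-driven cybrid death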). The conditions noted are these: complex I mutant cybrid cells, 72 h, stronger effect = higher value.
[12] abbreviates: measured here: epithelial PC-3E GFP cell survival.
Setting [13] is: measured here: mesenchymal TEM4-18 mCherry cell survival.
The mark [14] stands for this setting: stronger effect = lower value, cell number ratio, induced over uninduced.
Where [15] appears, read: measured here: relative caspase fold change +Dox/-Dox.
[16] abbreviates: measured here: total cells with miR-34 induction, stronger effect = lower value.
Where [17] appears, read: measured here: total cells without miR-34 induction.
The mark [18] stands for this setting: MELAS cybrid survival, CellTiter-Glo 48 h, stronger effect = higher value.
Where [19] appears, read: Rieske KO mouse fibroblast survival, CellTiter-Glo 72 h.

Values joined by “and” are separate entries in the source; they are usually repeats but may differ in a detail not shown here. Equal values may be shown once. Active and inactive are the calls of the source.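 The calls were made as follows, unless noted: active = compounds whose cell count with miR-34 switched on is under 0.7 times the count with it off; inactive = the rest.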

NAD(+) hydrolase SARM1 (Homo sapiens), sequence (Q6SZW1 whole entry, looked up, the tested form may be a part): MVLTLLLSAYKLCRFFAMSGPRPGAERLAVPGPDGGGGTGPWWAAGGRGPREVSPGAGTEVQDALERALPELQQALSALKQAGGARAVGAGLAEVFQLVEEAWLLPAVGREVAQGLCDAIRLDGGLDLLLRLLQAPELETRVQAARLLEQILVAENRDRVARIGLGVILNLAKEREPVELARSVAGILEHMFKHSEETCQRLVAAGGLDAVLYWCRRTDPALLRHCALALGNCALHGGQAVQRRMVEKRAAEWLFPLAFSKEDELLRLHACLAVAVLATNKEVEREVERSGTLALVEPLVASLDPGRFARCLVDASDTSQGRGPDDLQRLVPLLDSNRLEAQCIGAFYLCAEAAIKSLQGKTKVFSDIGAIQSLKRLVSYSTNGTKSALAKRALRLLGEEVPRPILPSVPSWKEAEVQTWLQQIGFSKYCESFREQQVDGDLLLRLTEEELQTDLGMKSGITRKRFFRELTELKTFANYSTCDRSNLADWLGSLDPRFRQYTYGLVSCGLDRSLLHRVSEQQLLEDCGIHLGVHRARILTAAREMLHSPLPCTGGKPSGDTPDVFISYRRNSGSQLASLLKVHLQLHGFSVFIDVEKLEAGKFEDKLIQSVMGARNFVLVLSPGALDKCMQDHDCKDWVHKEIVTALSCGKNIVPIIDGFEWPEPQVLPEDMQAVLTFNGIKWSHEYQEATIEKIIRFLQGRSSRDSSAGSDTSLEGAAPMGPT
Mitogen-activated protein kinase 7 (Homo sapiens), sequence (Q13164 whole entry, looked up, the tested form may be a part): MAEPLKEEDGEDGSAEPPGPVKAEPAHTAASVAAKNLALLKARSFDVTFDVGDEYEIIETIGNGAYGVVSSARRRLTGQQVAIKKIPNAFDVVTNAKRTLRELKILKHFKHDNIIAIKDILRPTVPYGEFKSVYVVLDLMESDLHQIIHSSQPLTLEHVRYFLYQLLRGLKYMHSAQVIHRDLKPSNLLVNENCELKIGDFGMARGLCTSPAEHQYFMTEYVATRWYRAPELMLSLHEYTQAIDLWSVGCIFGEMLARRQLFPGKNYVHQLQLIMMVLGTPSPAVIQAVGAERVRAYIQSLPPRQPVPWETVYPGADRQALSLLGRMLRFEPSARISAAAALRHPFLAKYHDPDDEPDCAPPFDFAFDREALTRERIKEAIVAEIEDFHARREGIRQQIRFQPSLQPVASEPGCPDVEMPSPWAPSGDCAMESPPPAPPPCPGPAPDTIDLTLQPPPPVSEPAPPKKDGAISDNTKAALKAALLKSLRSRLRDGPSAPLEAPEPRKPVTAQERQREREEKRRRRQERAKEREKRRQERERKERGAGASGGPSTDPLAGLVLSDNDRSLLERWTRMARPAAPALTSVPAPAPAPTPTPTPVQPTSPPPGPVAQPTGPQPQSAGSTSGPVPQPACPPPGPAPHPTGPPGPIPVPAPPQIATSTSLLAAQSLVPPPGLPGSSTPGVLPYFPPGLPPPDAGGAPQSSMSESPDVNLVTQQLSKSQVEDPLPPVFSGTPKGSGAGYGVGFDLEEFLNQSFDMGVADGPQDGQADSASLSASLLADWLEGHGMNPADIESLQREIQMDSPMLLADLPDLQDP

Turning to `CC(=O)c1ccc(S(=O)(=O)NC(=O)NC2CCCCC2)cc1`, the survival in test [1] was 14 (inactive). Moreover, the parasite load remaining in test [2] was 38.7% (inactive) and 91.1% (inactive) and 69.3% (inactive). Moreover, the viability in test [2] was 49.8% and 90.7% and 105%. The inhibition in test [3] is -2% (inactive). Further, the fluorescence ratio (interference) in [4] was 1 (inactive). The red/green cell ratio (normalised) in [5] is 0.86 (inactive). Further, the normalised cell number was 0.99 in test [5] (setting [12]) and 0.85 in test [5] (setting [13]). Further, the fold change in test [6] (setting [14]) was 1.04 (inactive) and 0.892 (inactive) and 0.85 (inactive); in test [6] (setting [15]), 2.43 and 1.31 and 5.06. Also, the cell count was 10800 and 8720 and 11600 in [6] (setting [16]); 10400 and 9780 and 13600 in [6] (setting [17]). In addition, the compound was called inactive in test [7]. Besides, the z-score in test [8] (setting [18]) was 0.0376 (inactive); in [8] (setting [19]) it was -0.115; in test [11], 0.71 (inactive). Further, in [9], the remaining NAD was 10 nM (inactive). For the same compound, the luciferase signal in test [10] is 44 AU (inactive).
Turning to `CC(C)CC(N)=O`, the red/green cell ratio (normalised) in test [5] is 0.8 (inactive). The normalised cell number in test [5] (setting [12]) turned out to be 1.07; in [5] (setting [13]), 0.86. Moreover, the fold change in test [6] (setting [14]) is 0.906 (inactive) and 0.908 (inactive); in test [6] (setting [15]) it was 0.955 and 0.851. For the same compound, the cell count in test [6] (setting [16]) is 8450 and 8440; in [6] (setting [17]) it was 9330 and 9300. The z-score in [8] (setting [18]) is -0.0903 (inactive); in [8] (setting [19]), -0.199. For the same compound, the remaining NAD in test [9] was 10 nM (inactive).
For `CC[C@H]1OC(=O)[C@H](C)[C@@H](O[C@H]2C[C@@](C)(OC)[C@@H](O)[C@H](C)O2)[C@H](C)[C@@H](O[C@@H]2O[C@H](C)C[C@H](N(C)C)[C@H]2O)[C@](C)(O)C[C@@H](C)[C@@H]2N[C@@H](COCCOC)O[C@H]([C@H]2C)[C@]1(C)O`, in [2], the parasite load remaining is 193% (inactive) and 158% (inactive) and 59.8% (inactive). In addition, the viability in [2] is 113% and 86.5% and 194%. Moreover, the red/green cell ratio (normalised) in [5] is 0.74 (inactive). The normalised cell number in test [5] (setting [12]) was 1.25; in test [5] (setting [13]), 0.93. In addition, the fold change in test [6] (setting [14]) is 0.867 (inactive) and 0.854 (inactive); in [6] (setting [15]), 0.963 and 2.6. In addition, the cell count in test [6] (setting [16]) is 8760 and 11500; in test [6] (setting [17]) it was 10100 and 13500. Also, the results for the z-score in test [8] (setting [18]) and in test [8] (setting [19]) were -1.14 (inactive) and -0.393, respectively. Also, the remaining NAD in [9] was 10 nM (inactive). Besides, the luciferase signal in [10] was 44 AU (inactive).
`CC(C)Cc1ccc([C@H](C)C(=O)O)cc1`: in test [1], the survival is 6.58 (inactive). Also, the parasite load remaining in test [2] is 89.2% (inactive). In addition, in test [2], the viability is 95.1%. In test [3], the inhibition was -6% (inactive). Further, the fluorescence ratio (interference) in test [4] is 0.9 (inactive). Further, the red/green cell ratio (normalised) in [5] was 0.85 (inactive). Further, the normalised cell number in test [5] (setting [12]) amounted to 0.93; in test [5] (setting [13]), 0.79. Also, the fold change in test [6] (setting [14]) is 1.1 (inactive) and 0.885 (inactive); in test [6] (setting [15]) it was 1.11 and 1.2. For the same compound, the cell count in [6] (setting [16]) was 10400 and 9190; in test [6] (setting [17]) it was 9420 and 10400. The outcome in [7] was inactive. The values for the z-score in [8] (setting [18]), in [8] (setting [19]) and in test [11] were 0.343 (inactive), -0.398 and 0.53 (inactive), respectively. Besides, in test [9], the remaining NAD is 26 nM (inactive).
On to `CO[C@@]12[C@@H]3NC3CN1C1=C(C(=O)C(N)=C(C)C1=O)[C@@H]2COC(N)=O` (some centres not stated), for which the parasite load remaining in test [2] is 0.12% (inactive). For the same compound, in test [2], the viability was 22.5%. In test [5], the red/green cell ratio (normalised) was 1.09 (inactive). Further, the normalised cell number in [5] (setting [12]) turned out to be 1.03; in test [5] (setting [13]) it was 1.13. In addition, the figures for the fold change in [6] (setting [14]) and in [6] (setting [15]) were 0.986 (inactive) and 0.958, respectively. Further, the results for the cell count in test [6] (setting [16]) and in [6] (setting [17]) were 1840 and 1870, respectively.
For `CN1C2CCCC1CC(NC(=O)c1nn(C)c3ccccc13)C2` (configuration not stated), in test [4], the fluorescence ratio (interference) was 1 (inactive). In test [5], the red/green cell ratio (normalised) is 0.96 (inactive). Also, the values for the normalised cell number in [5] (setting [12]) and in [5] (setting [13]) were 0.99 and 0.95, respectively. Also, the fold change in test [6] (setting [14]) was 0.966 (inactive) and 0.87 (inactive); in test [6] (setting [15]), 1.65 and 2.43. Besides, the cell count in test [6] (setting [16]) was 10200 and 8870; in [6] (setting [17]) it was 10600 and 10200. In addition, the call in test [7] was inactive. Also, the z-score in [11] was -0.44 (inactive) and 0.15 (inactive).
In the case of `CCOC(=O)CC(=O)N1CCSC1COc1ccccc1OC` (configuration not stated), in test [5], the red/green cell ratio (normalised) is 1.03 (inactive). Further, the normalised cell number in [5] (setting [12]) is 0.9; in test [5] (setting [13]), 0.93. The fold change in test [6] (setting [14]) was 0.901 (inactive) and 0.963 (inactive); in test [6] (setting [15]) it was 1.01 and 0.429. In addition, the cell count in [6] (setting [16]) is 7560 and 7640; in test [6] (setting [17]), 8380 and 7930. The values for the z-score in test [8] (setting [18]) and in [8] (setting [19]) were -0.272 (inactive) and -0.0679, respectively. Further, the remaining NAD in [9] is 10 nM (inactive).

For orientation: viability means a read-out of living cells in per cent, often relative to untreated cells. By inhibition is commonly meant the drop in the measured response relative to a control, in per cent.
